In article PMC7819943, “Rice protein-binding microarrays: a tool to detect cis-acting elements near promoter regions in rice”:
Over roughly 68,000 sequences, “fluorescence intensity (a.u.)” has its median near 9,100; the highest 2% begin near 16,000. Many of the other results were omitted from the sample, so the highest values are more common in it than they were.

What follows are sequences tested against OsWRKY34 (Oryza sativa, UniProt Q0JBA9 1-250) (assay: protein-binding microarray (RPBM); PBS, 2% BSA, 51.3 ng/ul salmon testes DNA, 50 uM zinc acetate, 200 nM TF, 25 C, 1 h; high values mean tight binding). Details: protein: recombinant; tags: N-terminal polyhistidine and DsRed monomer fusion (pET32a); label: CyDye5-dUTP incorporated in the synthesized complementary strand; 3' TTTTT single-stranded linker to array surface; dsDNA, one strand shown.
Outline: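 The binding signal for each feature is its fluorescence intensity in arbitrary units. An Axon 4000B scanner was used to read a custom Agilent array that had been made double-stranded with Cy5-dUTP primer extension, blocked with 2% BSA, incubated at 25 °C for 1 h with 200 nM protein in PBS, 2% BSA, salmon testes DNA and 50 µM zinc acetate, and washed. The protein was an N-terminal polyhistidine–DsRed transcription factor fusion from E. coli BL21-CodonPlus, purified on Ni–NTA.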

Chain of OsWRKY34 (Q0JBA9 entry or part of it): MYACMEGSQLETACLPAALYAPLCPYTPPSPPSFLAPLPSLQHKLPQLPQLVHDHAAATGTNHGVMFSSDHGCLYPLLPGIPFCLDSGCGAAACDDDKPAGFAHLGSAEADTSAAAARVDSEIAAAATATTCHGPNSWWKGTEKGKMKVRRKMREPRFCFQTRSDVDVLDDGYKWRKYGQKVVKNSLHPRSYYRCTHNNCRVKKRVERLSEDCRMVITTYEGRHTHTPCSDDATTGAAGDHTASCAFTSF

Row | Sequence | binding signal
1 | TTGACGCCGTTGACTTTTCTAAACATATTTGACTATTCGTCGGAGTCACCTAGTGCAG | 22300 fluorescence intensity (a.u.)
2 | ATCCCACCGTGGCGCCACCCTATTGGGCCCTACTCTTCAGCGGAGTCACCTAGTGCAG | 8780 fluorescence intensity (a.u.)
3 | TCCTGTGGTACCCCTGTCGCCGAATCTACGCATCTGCCAACGGAGTCACCTAGTGCAG | 8140 fluorescence intensity (a.u.)
4 | CTTTCCTGTACTATTTTACTGTCCGATTTACAACATGTGACGGAGTCACCTAGTGCAG | 12900 fluorescence intensity (a.u.)
5 | TCAGTCGCTTCCTCTCTTTATTATCACAGATTCACAGTCCCGGAGTCACCTAGTGCAG | 8370 fluorescence intensity (a.u.)
6 | GTTGACTTTTTAGTACGTGTTTGACCATTCGTCTTATTCACGGAGTCACCTAGTGCAG | 10100 ± 646 fluorescence intensity (a.u.)
7 | CATCGTTGACCAAGAATAAGAACAGCGAATTTGCATAATGCGGAGTCACCTAGTGCAG | 14700 fluorescence intensity (a.u.)
8 | TTCCTCCGTTTTTTTTATTCCTGCAACTAAAAGGTATTCTCGGAGTCACCTAGTGCAG | 8860 fluorescence intensity (a.u.)
9 | TACCTCTCTTCTCTTCTCCAATCTCTATCTATGTCTTCTTCGGAGTCACCTAGTGCAG | 8640 fluorescence intensity (a.u.)
10 | CCGCCATCGCTACCCTCGGTCGTCGCTTGCCCCGACGACCCGGAGTCACCTAGTGCAG | 8180 fluorescence intensity (a.u.)
11 | TCTTGTATTCTCCACTAGTCTTGGGTCATCCATTCTTCAGCGGAGTCACCTAGTGCAG | 8550 fluorescence intensity (a.u.)
12 | GGGTATATACCGTGACCCTGATCGCCACACCGACCGGATACGGAGTCACCTAGTGCAG | 13600 fluorescence intensity (a.u.)
13 | ACTTAGGAGAGATTGCCTGAGTGCCATCTTTTTTGTATCTCGGAGTCACCTAGTGCAG | 8960 fluorescence intensity (a.u.)
14 | TACCGGTTAAAACGCCCAAGTCAGTGGCTCTCGTCCTCCTCGGAGTCACCTAGTGCAG | 8860 fluorescence intensity (a.u.)
15 | ATCACGTCGCCTCGTTTCTTGCCTCGCCGCTCGTTGCTCGCGGAGTCACCTAGTGCAG | 12200 fluorescence intensity (a.u.)
16 | GTTGCAAAAGAGGCCTCTGACATGGTTCTTGCTGATGACACGGAGTCACCTAGTGCAG | 8450 fluorescence intensity (a.u.)
17 | CGGTCTTTGCCAAATTCCCACTCCGCTTGGCTTTCTGGCCCGGAGTCACCTAGTGCAG | 8250 fluorescence intensity (a.u.)
18 | CATCCGTTTCAAAATGTTTGACACCGTTGACTTTTTAGCACGGAGTCACCTAGTGCAG | 26200 fluorescence intensity (a.u.)
19 | AGGTCAACAACCAGTGTCAAGATCTGACCATGCAATTAGCCGGAGTCACCTAGTGCAG | 17600 fluorescence intensity (a.u.)
20 | GTGGGGTTGGAGGAGGGAGGGAGCTAGCTATAGTTGCTAGCGGAGTCACCTAGTGCAG | 9980 fluorescence intensity (a.u.)
21 | CGCTTGATCTGGGGTGGGGTCGCGAGTGGTGGAGGAGGTGCGGAGTCACCTAGTGCAG | 16600 fluorescence intensity (a.u.)

Row | Sequence | binding signal
22 | TCTTACTTGCATGTGAACACCTCTTTGTCGGTTTTTCCATCGGAGTCACCTAGTGCAG | 10400 fluorescence intensity (a.u.)
23 | GACCTTTACTTTTTCATCCTACCTAAATGCATATTCCAATCGGAGTCACCTAGTGCAG | 9320 fluorescence intensity (a.u.)
24 | TCCAGCTGCTTGCTTCTCTCTCTCTCTTCTCTTGAGCATCCGGAGTCACCTAGTGCAG | 9650 fluorescence intensity (a.u.)
25 | TCATTGTTCTCACTTCCTCGTCTTGAGCACTTGAGTCTCTCGGAGTCACCTAGTGCAG | 8420 fluorescence intensity (a.u.)
26 | CATTAATTCCAACATATAGTACTCCGCCATTTTGACTCGCCGGAGTCACCTAGTGCAG | 8640 fluorescence intensity (a.u.)
27 | TCGCAGCAGCTGTTTTACCGGCTAGTTTTTTGCACACATCCGGAGTCACCTAGTGCAG | 8600 fluorescence intensity (a.u.)
28 | CGCCGTTGACTTTTTCTCACATGTTTGACCATTCGTCTTACGGAGTCACCTAGTGCAG | 42500 ± 475 fluorescence intensity (a.u.)
29 | CATCCCTAGTCGGCGTCTTGTCATCGCCGCCCCAATCTCGCGGAGTCACCTAGTGCAG | 8260 fluorescence intensity (a.u.)
30 | ACGAACCTAAGCACTTCCAAATCAAATCAATCAAAGCTCTCGGAGTCACCTAGTGCAG | 56100 fluorescence intensity (a.u.)
31 | CCTCCGTCCCTAAATATTCGACGCCGTTGACTTTTTTAAACGGAGTCACCTAGTGCAG | 21700 fluorescence intensity (a.u.)
32 | CACCCAAGCCAAGCCCACGACCCGCACCGCAACACGCACACGGAGTCACCTAGTGCAG | 8520 fluorescence intensity (a.u.)
33 | AATAGCCTCGTCCCTGTAAACTCCCAATCCCTTTTTAAAACGGAGTCACCTAGTGCAG | 8420 fluorescence intensity (a.u.)
34 | GGGAAACCAGGCTATCCTCTTGGTCACTCTGCACCAATTCCGGAGTCACCTAGTGCAG | 10500 fluorescence intensity (a.u.)
35 | AAAGCCTGTGGCCACATCTTATCTTTTCCATCCTTTGCATCGGAGTCACCTAGTGCAG | 8040 fluorescence intensity (a.u.)
36 | ACCCCGTTCAACGCTCGCTTATATATATTCCCCTCTCGCACGGAGTCACCTAGTGCAG | 8640 fluorescence intensity (a.u.)
37 | CTCTCTCCTACTGTAGGCCACCACCACCGCGACCGCACGACGGAGTCACCTAGTGCAG | 9340 fluorescence intensity (a.u.)
38 | ATATACAGATTTCGATCGGCGACGTTAGTGATCAGCTGGGCGGAGTCACCTAGTGCAG | 35200 fluorescence intensity (a.u.)
39 | ACAGTTTTCTCCATCTTGGCCATTCGTGTGCTATATCCATCGGAGTCACCTAGTGCAG | 16500 fluorescence intensity (a.u.)
40 | ACTGTTCATTGTTGATGGCCTTTTCCAAAAACTAGAAAAGCGGAGTCACCTAGTGCAG | 8460 fluorescence intensity (a.u.)
41 | GGTGTGTGCTGGCTATTTGTCAAAGATTATGTGGGTTTTTCGGAGTCACCTAGTGCAG | 10400 fluorescence intensity (a.u.)
42 | TTGAATTGAATTATTATGCTCATCGCTTTCGCATAACCTCCGGAGTCACCTAGTGCAG | 8320 fluorescence intensity (a.u.)
